Vaccinia mCherry – qHTS for Stage-Specific Inhibitors of Vaccinia Orthopoxvirus: mCherry Reporter Primary qHTS; AID 720579, 2013; Vaccinia virus mCherry reporter infection, fluorescence; Potency, µM (series often up to 36.5 µM), for inactives: at the highest dose activity change, negative = inhibition, actives largely listed as inhibitors; hit rate 0.63% among 310,000; calls by dose curve; tested in A549 cells; note: potency is the fitted concentration of half-maximal effect; nearly all actives have a fitted effect of over 35% in size
MARV entry inh – qHTS for inhibitors of binding or entry into cells for Marburg Virus; hit rate 1.8% among 300,000; Potency, µM (highest dose often 37.8 µM), for inactives: top-dose activity change, negative = inhibition, hits mostly inhibitors; AID 540276, 2011; Marburg virus pseudotyped entry inhibition, cell reporter; calls by dose curve; tested in HEK293 cells; note: potency is the fitted concentration of half-maximal effect
HCMV inh – qHTS Assay for inhibitors of the human cytomegalovirus (HCMV); hit rate 4.5% among 410,000; activity change, negative = inhibition, % at 57.5 µM; HFF cells, HCMV-luciferase reporter, 72 h; stronger effect = lower value; in the data active = activity change below about -60%; inconclusive = no clear call, values can overlap the other calls; inactive = above about -39%
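Inhibition of viral replication was scored as loss of reporter luminescence in HFFs infected with HCMV-luciferase (MOI 1 PFU/cell) for 72 h; compounds tested at 2 doses, normalized to buffer and Salinomycin controls.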
Lassa entry inh – qHTS for Inhibitors of binding or entry into cells for Lassa Virus; Potency, µM (top dose mostly 37.9 µM), for the others: at the top dose activity change, negative = inhibition, hits mostly inhibitors; hit rate 1.2% among 300,000; Lassa virus pseudotype entry inhibition, cell reporter; calls by dose curve; tested in HEK293 cells; note: potency is the fitted concentration of half-maximal effect; nearly all actives have a fitted effect of over 50% in size
Vaccinia Venus – qHTS for Stage-Specific Inhibitors of Vaccinia Orthopoxvirus: Venus Reporter Primary qHTS; Potency, µM (titrated, usually from 36.5 µM), without a hit: top-dose activity change, negative = inhibition, most hits filed as inhibitors; Vaccinia virus Venus reporter expression, fluorescence; hit rate 0.46% among 330,000; calls by dose curve; tested in A549 cells; note: potency is the fitted concentration of half-maximal effect; nearly all actives have a fitted effect of over 30% in size
FMDV inh – High Throughput Screening for Foot and Mouth Disease Virus Antivirals | FMDV antiviral cell-based qHTS | Potency, µM (series often up to 57.9 µM), for the others: top-dose activity change, negative = inhibition, actives largely listed as inhibitors | hit rate 1.2% among 410,000; calls by dose curve; tested in HEK293T cells; note: read-out not given here; potency is the fitted concentration of half-maximal effect; nearly all actives have a fitted effect of over 45% in size
An asterisk follows results filed as active; ! = a repeat was not active; [ ] = another dose, or the depositor's remark. In the library only some 6.5% were active in any assay of this set; here they are far more common. % is set by controls: 0 for no effect and ±100 for the full control effect.

`CCCCCc1ccc(-c2cn(CCc3c[nH]c4ccccc34)nn2)cc1` gave Vaccinia mCherry -11%, HCMV inh -61*, Vaccinia Venus inconclusive and FMDV inh -23%.
For Cc1ccc(NC(=O)c2cc(Cl)ccc2[N+](=O)[O-])cc1C the results were Vaccinia mCherry inconclusive, MARV entry inh 0%, HCMV inh -73*, Lassa entry inh -2%, Vaccinia Venus 9% and FMDV inh 0%.
`O=C(c1cc(-c2ccncc2)nc2ccccc12)N1CCN(c2ccccc2O)CC1` gave HCMV inh 6 and FMDV inh -1%.
`O=C(Nc1ccc2c(c1)CCCN2C(=O)c1ccco1)c1cc([N+](=O)[O-])ccc1Cl` gave Vaccinia mCherry inconclusive, MARV entry inh inconclusive, HCMV inh -6, Lassa entry inh 2.5µM*, Vaccinia Venus -6% and FMDV inh inconclusive.
`CC1CCCCN1S(=O)(=O)c1ccc(C(=O)Nc2nnc(-c3ccccc3Cl)o2)cc1` (configuration not stated) gave Vaccinia mCherry inconclusive, MARV entry inh 13µM*, HCMV inh inconclusive, Lassa entry inh inconclusive, Vaccinia Venus -27% and FMDV inh inconclusive.
For CCN=C1S/C(=C\c2cc(OCC)c(O)cc2Br)C(=O)N1CC the results were Vaccinia mCherry inconclusive, MARV entry inh inconclusive, HCMV inh -9, Lassa entry inh inconclusive, Vaccinia Venus inconclusive and FMDV inh 32µM*.
O=C(CSc1nnc(-c2ccccc2)o1)N1CCCC1 was read as Vaccinia mCherry inactive, MARV entry inh 27%[46.1 µM], HCMV inh -6, Lassa entry inh 25%, Vaccinia Venus -7% and FMDV inh 54%.
For CC(C)=NNc1nc(-c2ccc([N+](=O)[O-])cc2)cs1 the results were Vaccinia mCherry -14%, MARV entry inh 17%, HCMV inh inconclusive, Lassa entry inh -16%, Vaccinia Venus -22% and FMDV inh 17%.
For CCN(CC)CCCNc1sc(S(=O)(=O)c2ccccc2)nc1S(=O)(=O)c1ccc(Cl)cc1 the results were Vaccinia mCherry -22%, MARV entry inh inconclusive, HCMV inh -75*, Lassa entry inh -33%[46.1 µM], Vaccinia Venus -12% and FMDV inh 20%.
For CC(I)CCC(C)[n+]1cccc(I)c1 (configuration not stated) the results were Vaccinia mCherry -12% and Vaccinia Venus 12%.
`COc1ccc(OC)c(NC(=O)c2sc3nc(Cc4ccccc4)cc(C(F)(F)F)c3c2N)c1` gave MARV entry inh 0%, HCMV inh 24, Lassa entry inh -1% and FMDV inh -13%.
`COc1ccc(C2NC(=O)C(C#N)=C(S)N2c2ccc(C)cc2)cc1OC` (configuration not stated) gave HCMV inh -65* and FMDV inh 14%.
CCc1ccc(N2C=C(C(=O)OC)C(c3cccc4ccccc34)C(C#N)=C2N)cc1 (configuration not stated) was read as Vaccinia mCherry 6.3µM*, HCMV inh -101*, Vaccinia Venus -8% and FMDV inh 47%.
Cc1ccc(S(=O)(=O)N(C)C[C@@H]2OCc3ccccc3-c3c(n(C)c4ccccc34)C(=O)N([C@H](C)CO)C[C@@H]2C)cc1 was read as Vaccinia mCherry -14%, HCMV inh -60*, Vaccinia Venus inconclusive and FMDV inh -13%.
`CSCCC(NC(=O)CCC(=O)OC1CC[C@H]2[C@@H]3CC[C@H]4CC(=O)CC[C@]4(C)[C@H]3CC[C@]12C)C(=O)O` (some centres not stated) gave HCMV inh -10 and FMDV inh 0%.
COc1ccc(N2C(N)=NC(N)=NC23CCCC3)cc1 was read as MARV entry inh inconclusive, HCMV inh -39, Lassa entry inh 10%, Vaccinia Venus inconclusive and FMDV inh -13%.
Screening O=C(CSc1nnc(-c2ccc(F)cc2)o1)Nc1ccc(S(=O)(=O)N2CCCCCC2)cc1 returned Vaccinia mCherry -15%, MARV entry inh -15%, HCMV inh -84*, Lassa entry inh inconclusive and Vaccinia Venus -2%.
O=C(CCCC(=O)N/N=C\c1ccccn1)N/N=C\c1ccccn1 was read as Vaccinia mCherry -3%, MARV entry inh 0%, HCMV inh -32, Lassa entry inh 4%, Vaccinia Venus -7% and FMDV inh -19%.
For CC(CCC(C)[n+]1cccc(Br)c1)[n+]1cccc(Br)c1 (configuration not stated) the results were Vaccinia mCherry inactive and Vaccinia Venus 3%.
`CN(C)c1ccc(-c2ccc(CCO)cc2)cc1` gave Vaccinia mCherry 25% and Vaccinia Venus -6%.
Screening CN1C(=S)SC(/[N+]([O-])=C/c2ccc(Cl)cc2)C1(C)C (configuration not stated) returned Vaccinia mCherry -23%, MARV entry inh 1%[46.1 µM], HCMV inh -65*, Lassa entry inh -13%, Vaccinia Venus -13% and FMDV inh 11%.
`CCC(/C=C1\Sc2ccc(OC)cc2N1CC)=C\c1sc2ccc(OC)cc2[n+]1CCCS(=O)(=O)[O-]` gave MARV entry inh inconclusive, HCMV inh -21, Lassa entry inh inconclusive and FMDV inh 18µM*.
`O=C(O)c1ccc(CSc2nc3ccccc3c(=O)n2-c2ccccc2)cc1` gave HCMV inh 28 and FMDV inh -5%.
`COC(=O)NC(c1cccc(F)c1)C(C(C)=O)C(=O)OC` (configuration not stated) gave MARV entry inh 13%[14.2 µM].
For C[C@H](CO)N1C[C@H](C)[C@H](CN(C)S(C)(=O)=O)OCc2ccccc2-c2c(n(C)c3ccccc23)C1=O the results were Vaccinia mCherry 0%, HCMV inh 10, Vaccinia Venus -10% and FMDV inh 71%.
COC(=O)c1cc2n(n1)CCN(Cc1ccc(F)cc1)C2=O was read as MARV entry inh 26%, HCMV inh -106*, Lassa entry inh 16%, Vaccinia Venus -14% and FMDV inh -7%.
Cn1nnnc1Sc1ncnc2scc(-c3ccc([N+](=O)[O-])cc3)c12 was read as HCMV inh -100* and FMDV inh 11µM*.
O=C(NCc1nnc2n1CCN(C(=O)/C=C/c1ccccc1)CC2)c1cccc(F)c1 was read as Vaccinia mCherry -12%, Vaccinia Venus -4% and FMDV inh 5%.

High-throughput results (PubChem)
